Drawing on PubChem BioAssay, this text covers z-score and composite z-score for five molecules.

Experiment [1] can be described thus: optical density shifts of acrAB sulA E. coli – strain DRC41, OD650, 48 h, E. coli filamentation inducer project, primary screen (AID 1152).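 Note: E. coli MC1000 strain DRC41 lacking acrAB efflux pump and sulA.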 To be noted: higher = more signal, called active from +8 up or from −8 down.
A short description of experiment [2]: probe aLefty1 binding on compound microarray – biochemical, small-molecule microarray, 635/667 nm fluorescence, primary screen (AID 1153).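 Note: score merges spot fluorescence with signal-to-noise ratio from the scanned slide images.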 The conditions noted are these: higher = more signal.
Experiment [3] in a line: plasmodial surface anion channel blockers, osmotic lysis – cell-based, P. falciparum Indochina, OD700, 1 h, primary screen (AID 1154). To be noted: P. falciparum Indochina infected RBC osmotic lysis, higher = more signal, called active from +8 up or from −8 down.
The nature of experiment [4]: plasmodial surface anion channel blockers, osmotic lysis – cell-based, P. falciparum Indochina, OD700, 2 h, primary screen (AID 1155).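 Note: lysis reports solute entry through the parasite surface anion channel PSAC.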 The conditions noted are these: P. falciparum Indochina infected erythrocytes, higher = more signal, called active from +8 up or from −8 down.
The nature of experiment [5]: changes in parasitized red cell lysis, either direction – P. falciparum Indochina, OD700, 3 h, PSAC antagonist project, primary screen (AID 1156). To be noted: P. falciparum-infected erythrocytes, osmotic lysis, higher = more signal, called active from +8 up or from −8 down.
Experiment [6] in a line: plasmodial surface anion channel blockers, osmotic lysis – cell-based, P. falciparum Indochina, OD700, 18 h, primary screen (AID 1157). To be noted: P. falciparum Indochina infected erythrocytes, osmotic lysis OD700, 18 h; higher = more signal, called active from +8 up or from −8 down.
A short description of experiment [7]: S6 kinase pathway phospho-S6 level changes – cell-based, A549, cytoblot, luminescence, serum-stimulated, primary screen (AID 1158).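 Note: serum-stimulated A549 lung adenocarcinoma cells; signal is phosphorylated S6 detected by cytoblot immunostaining with HRP secondary.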 The conditions noted are these: 5 h, higher = more signal.
Experiment [8] addresses NADPH oxidase 2 (Homo sapiens) (UniProt P04839). The experiment in a line: compounds shifting NOX2 Amplex Red fluorescence – cell-based, HEK293-NOX2, PMA-stimulated, NOX inhibitor project, primary screen (AID 1159). Note: test concentration not given here. To be noted: 45 min, higher = more signal, called active from +8 up or from −8 down.
Experiment [9] deals with NADPH oxidase 4 (Homo sapiens) (UniProt Q9NPH5). The experiment in a line: compounds shifting NOX4 Amplex Red fluorescence – cell-based, HEK293-NOX4, tetracycline-induced, NOX inhibitor project, primary screen (AID 1160). The conditions noted are these: HEK293-NOX4, Amplex Red H2O2 fluorescence, 45 min; higher = more signal, called active from +8 up or from −8 down.
Experiment [10] has as its target NADPH oxidase 5 (Homo sapiens) (UniProt Q96PH1). Briefly: compounds shifting NOX5 Amplex Red fluorescence – cell-based, HEK293-NOX5, NOX inhibitor project, primary screen (AID 1161). To be noted: HEK293-NOX5, ionomycin, 45 min, higher = more signal.
Experiment [11] can be described thus: compound effects on lung adenocarcinoma cell viability – A549, calcein-AM fluorescence, 48 h, basal, profiling panel (AID 1162). Note: test concentration not given here. The conditions noted are these: higher = more signal.
The nature of experiment [12]: compound effects on differentiated 3T3-L1 adipocyte viability – cell-based, 3T3-L1 adipocytes, calcein-AM fluorescence, 48 h, basal, profiling panel (AID 1163). Note: test concentration not given here. The conditions noted are these: 3T3-L1 adipocytes viability, higher = more signal.
Experiment [13] can be described thus: compound effects on hepatocellular carcinoma cell viability – HepG2, calcein-AM fluorescence, 48 h, basal, profiling panel (AID 1164). Note: test concentration not given here. To be noted: higher = more signal.
The nature of experiment [14]: compound effects on multiple myeloma cell viability – MM1S, calcein-AM fluorescence, 48 h, basal, profiling panel (AID 1165). Note: test concentration not given here. The conditions noted are these: higher = more signal.
Experiment [15] is described as follows: calcein-AM signal in unstimulated myeloma cells – cell-based, calcein-AM fluorescence, 48 h, PK04 Diversity Set, profiling panel (AID 1166).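 Note: cells grown under basal conditions without added stimulus; test concentration not given here.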 The conditions noted are these: RPMI8226 myeloma viability, higher = more signal.
Experiment [16] can be described thus: JC-1 mitochondrial signal, unstimulated HepG2 cells – cell-based, JC-1 fluorescence, 24 h, 100 nL compound, profiling panel (AID 1167). Note: test concentration not given here. The conditions noted are these: HepG2 mitochondrial potential, higher = more signal.
Experiment [17] is described as follows: JC-1 mitochondrial signal, unstimulated adipocytes – cell-based, JC-1 fluorescence, 3T3-L1 adipocytes, 24 h, 100 nL compound, profiling panel (AID 1168). Note: test concentration not given here. The conditions noted are these: JC-1 mitochondrial fluorescence, higher = more signal, called active from +8 up or from −8 down.
Experiment [18] can be described thus: JC-1 mitochondrial signal, unstimulated myeloma cells – cell-based, JC-1 fluorescence, RPMI8226, 24 h, 100 nL compound, profiling panel (AID 1169). Note: test concentration not given here. To be noted: JC-1 mitochondrial potential fluorescence, higher = more signal.
Experiment [19] can be described thus: JC-1 mitochondrial signal, unstimulated MM1S myeloma – cell-based, JC-1 fluorescence, 24 h, 100 nL compound, profiling panel (AID 1170). Note: test concentration not given here. To be noted: MM1S mitochondrial potential, higher = more signal.
Experiment [20] is described as follows: resazurin metabolic signal in A549 cells – cell-based, resazurin fluorescence, 24 h, PK04 Diversity Set, profiling panel (AID 1171). Note: test concentration not given here. To be noted: A549 viability, higher = more signal, called active from +8 up or from −8 down.

Activity calls are given as the source filed them.

Chain of NADPH oxidase 5 (Homo sapiens) (Q96PH1 whole entry, looked up): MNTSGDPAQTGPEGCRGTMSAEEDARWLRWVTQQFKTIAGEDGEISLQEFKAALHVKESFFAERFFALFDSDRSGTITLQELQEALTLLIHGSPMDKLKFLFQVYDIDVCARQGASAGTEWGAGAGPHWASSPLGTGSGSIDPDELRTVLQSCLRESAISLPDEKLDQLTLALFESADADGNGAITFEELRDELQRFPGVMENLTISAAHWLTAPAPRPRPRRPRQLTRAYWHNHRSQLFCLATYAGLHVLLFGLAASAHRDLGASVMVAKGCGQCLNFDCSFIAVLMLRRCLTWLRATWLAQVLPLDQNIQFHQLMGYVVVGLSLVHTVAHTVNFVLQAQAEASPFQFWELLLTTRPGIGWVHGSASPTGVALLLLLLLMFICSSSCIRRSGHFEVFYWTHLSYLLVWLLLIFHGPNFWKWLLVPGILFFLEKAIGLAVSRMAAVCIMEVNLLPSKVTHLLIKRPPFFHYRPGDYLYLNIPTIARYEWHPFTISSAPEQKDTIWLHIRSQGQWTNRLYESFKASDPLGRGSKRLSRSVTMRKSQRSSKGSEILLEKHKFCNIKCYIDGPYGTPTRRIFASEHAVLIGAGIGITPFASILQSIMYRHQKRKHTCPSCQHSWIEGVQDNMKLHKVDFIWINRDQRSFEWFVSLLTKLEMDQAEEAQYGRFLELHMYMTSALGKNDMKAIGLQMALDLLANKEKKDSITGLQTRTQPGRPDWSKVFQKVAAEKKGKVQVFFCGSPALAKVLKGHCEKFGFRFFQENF
Chain of NADPH oxidase 4 (Homo sapiens) (Q9NPH5 whole entry, looked up): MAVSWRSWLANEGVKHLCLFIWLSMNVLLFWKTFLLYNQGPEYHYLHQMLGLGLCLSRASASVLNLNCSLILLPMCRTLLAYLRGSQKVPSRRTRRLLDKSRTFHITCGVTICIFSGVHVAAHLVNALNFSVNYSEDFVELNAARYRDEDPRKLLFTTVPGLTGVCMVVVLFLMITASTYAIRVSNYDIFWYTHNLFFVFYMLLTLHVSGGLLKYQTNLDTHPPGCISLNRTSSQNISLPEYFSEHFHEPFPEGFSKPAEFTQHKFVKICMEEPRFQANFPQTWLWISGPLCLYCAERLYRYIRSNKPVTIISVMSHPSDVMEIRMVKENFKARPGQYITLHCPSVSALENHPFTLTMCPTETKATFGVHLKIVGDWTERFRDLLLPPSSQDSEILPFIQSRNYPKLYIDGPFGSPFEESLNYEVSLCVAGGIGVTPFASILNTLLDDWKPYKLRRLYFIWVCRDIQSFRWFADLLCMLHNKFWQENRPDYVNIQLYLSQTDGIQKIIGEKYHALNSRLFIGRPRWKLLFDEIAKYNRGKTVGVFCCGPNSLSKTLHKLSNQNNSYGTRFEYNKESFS
Chain of NADPH oxidase 2 (Homo sapiens) (P04839 whole entry, looked up): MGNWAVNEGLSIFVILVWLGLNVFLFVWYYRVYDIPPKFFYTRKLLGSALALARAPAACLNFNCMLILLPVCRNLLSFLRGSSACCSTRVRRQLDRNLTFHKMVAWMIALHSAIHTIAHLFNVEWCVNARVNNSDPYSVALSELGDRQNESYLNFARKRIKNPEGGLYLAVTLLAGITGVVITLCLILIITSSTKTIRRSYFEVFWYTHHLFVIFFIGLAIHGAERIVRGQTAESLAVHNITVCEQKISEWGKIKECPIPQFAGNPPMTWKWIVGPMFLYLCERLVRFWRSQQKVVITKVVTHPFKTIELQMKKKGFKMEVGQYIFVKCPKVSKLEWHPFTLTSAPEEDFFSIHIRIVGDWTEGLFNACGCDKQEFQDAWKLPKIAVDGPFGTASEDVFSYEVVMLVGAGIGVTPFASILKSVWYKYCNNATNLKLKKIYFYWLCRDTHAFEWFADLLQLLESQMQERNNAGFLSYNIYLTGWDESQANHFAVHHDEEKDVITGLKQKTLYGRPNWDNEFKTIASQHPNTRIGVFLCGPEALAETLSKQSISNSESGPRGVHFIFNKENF

As to `COc1ccc(CCNC(=O)[C@@]2(Sc3ccc(C)cc3)CC(=O)N(Cc3ccccc3C(F)(F)F)[C@@H]2c2ccc(CO)cc2I)cc1`, the z-score is 0.729 (inactive) in experiment [1]; 7.89 (inactive) in experiment [3]; 1.43 (inactive) in experiment [4]; 0.932 (inactive) in experiment [5]; 0.844 (inactive) in [6]; -0.513 in experiment [7]. Besides, the z-score in [8] is 0.933 (inactive); in [9] it was -2.09 (inactive); in experiment [10], 0.713; in [11], 0.751; in experiment [12] it was -0.178; in [13], -0.253. Besides, the z-score in [14] was -2.41; in [15] it was -2.36; in [16], -1.03; in [17], -0.322 (inactive); in [18], -0.714; in experiment [19], -0.841. Also, the z-score in [20] was 0.956 (inactive). This molecule also showed a composite z-score in experiment [2] of 0.0701.

Turning to `C=CC[C@@H](OC(=O)Nc1ccc(SC)cc1)c1ccc(O)c(F)c1`, the z-score in [1] was 0.959 (inactive); in [3] it was 24.1 (active); in experiment [4], 6.56 (inactive); in [5], 1.9 (inactive); in [6] it was 1.04 (inactive); in experiment [7], 0.42. Besides, the z-score in [8] was -5.77 (inactive); in experiment [9] it was -2.85 (inactive); in experiment [10], -3.25; in experiment [11], 1.12; in experiment [12], -0.475; in experiment [13] it was -0.889. The z-score is -2.14 in experiment [14]; -1.75 in experiment [15]; -2.43 in experiment [16]; 4.4 (inactive) in experiment [17]; -0.343 in experiment [18]; -1.04 in experiment [19]. Further, in experiment [20], the z-score was -0.68 (inactive). The composite z-score in [2] is -0.0573.

Turning to `[N-]=[N+]=NCc1ccccc1[C@@H]1OC(c2ccc(OCCCO)cc2)=N[C@]1(CCS(=O)(=O)c1ccccc1)C(=O)O`, the z-score in experiment [1] was -0.0791 (inactive); in experiment [3], 18.8 (active); in experiment [4] it was 4.31 (inactive); in experiment [5], 0.296 (inactive); in [6] it was 0.716 (inactive); in [7] it was -0.0381. The z-score was 1.19 (inactive) in experiment [8]; 1.33 (inactive) in experiment [9]; 2.11 in experiment [10]; 0.338 in experiment [11]; -0.801 in [12]; 1.05 in experiment [13]. Also, the z-score in [14] is 0.078; in [15], -0.206; in experiment [16], -1.69; in experiment [17], -1.02 (inactive); in experiment [18], -0.178; in experiment [19] it was -1.39. The z-score in experiment [20] is -0.216 (inactive). In experiment [2], this molecule registered a composite z-score of 0.186.

In the case of `CCOC(=O)C1=C[C@@H](C(C)C)N(S(=O)(=O)c2ccc(C)cc2)[C@H]1c1ccc(C(F)(F)F)cc1`, the z-score was -1.58 (inactive) in experiment [1]; 0.172 (inactive) in experiment [3]; 0.279 (inactive) in experiment [4]; -0.422 (inactive) in [5]; 0.0209 (inactive) in experiment [6]; -0.696 in experiment [7]. In addition, the z-score in experiment [8] is -0.116 (inactive); in [9], 0.024 (inactive); in experiment [10] it was 0.599; in experiment [11], -0.731; in experiment [12], -0.448; in [13] it was -1.53. For the same molecule, the z-score in experiment [14] was -2.91; in experiment [15] it was -1.65; in experiment [16], 3.7; in [17], -0.216 (inactive); in [18], -0.208; in experiment [19], -0.446. Further, the z-score in experiment [20] was 0.793 (inactive). Besides, the composite z-score in [2] is 0.2.

Turning to `CC(C)=C1C(=O)C(c2ccccc2)=C2CN3C(=O)N(CCc4ccccc4)C(=O)[C@]3(Cc3ccc(C(F)(F)F)cc3)[C@H]21`, the z-score in experiment [1] is -2.19 (inactive); in [3] it was 22.3 (active); in experiment [4], 5.86 (inactive); in experiment [5], 0.511 (inactive); in experiment [6], 1.21 (inactive); in [7], -0.558. The z-score in [8] was -0.12 (inactive); in experiment [9] it was -1.21 (inactive); in experiment [10] it was -0.226; in experiment [11] it was 0.549; in [12], 0.66; in [13], -0.232. In addition, the z-score is -1.14 in experiment [14]; -1.16 in experiment [15]; -1.5 in [16]; -0.876 (inactive) in [17]; -0.699 in [18]; -0.746 in experiment [19]. Moreover, the z-score in experiment [20] was -0.327 (inactive). In experiment [2], this molecule yielded a composite z-score of 0.522.
